In the library only some 1.6% were active in any assay of this set; here they are far more common.
KCNQ2 inh = inhibitors of rat KCNQ2 potassium channel; CHO-K1 KCNQ2, FluxOR thallium flux, 20 min; hits give low values; AID 2156; O88943; B-score at 10 µM; hit rate 1.1% among 310,000;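 active means fluorescence ratio B-score at most minus 3 library SDs, with starting brightness B-score within 2 library SDs, cut at about -5.5 in these data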
Target sequence (O88943 whole entry, looked up): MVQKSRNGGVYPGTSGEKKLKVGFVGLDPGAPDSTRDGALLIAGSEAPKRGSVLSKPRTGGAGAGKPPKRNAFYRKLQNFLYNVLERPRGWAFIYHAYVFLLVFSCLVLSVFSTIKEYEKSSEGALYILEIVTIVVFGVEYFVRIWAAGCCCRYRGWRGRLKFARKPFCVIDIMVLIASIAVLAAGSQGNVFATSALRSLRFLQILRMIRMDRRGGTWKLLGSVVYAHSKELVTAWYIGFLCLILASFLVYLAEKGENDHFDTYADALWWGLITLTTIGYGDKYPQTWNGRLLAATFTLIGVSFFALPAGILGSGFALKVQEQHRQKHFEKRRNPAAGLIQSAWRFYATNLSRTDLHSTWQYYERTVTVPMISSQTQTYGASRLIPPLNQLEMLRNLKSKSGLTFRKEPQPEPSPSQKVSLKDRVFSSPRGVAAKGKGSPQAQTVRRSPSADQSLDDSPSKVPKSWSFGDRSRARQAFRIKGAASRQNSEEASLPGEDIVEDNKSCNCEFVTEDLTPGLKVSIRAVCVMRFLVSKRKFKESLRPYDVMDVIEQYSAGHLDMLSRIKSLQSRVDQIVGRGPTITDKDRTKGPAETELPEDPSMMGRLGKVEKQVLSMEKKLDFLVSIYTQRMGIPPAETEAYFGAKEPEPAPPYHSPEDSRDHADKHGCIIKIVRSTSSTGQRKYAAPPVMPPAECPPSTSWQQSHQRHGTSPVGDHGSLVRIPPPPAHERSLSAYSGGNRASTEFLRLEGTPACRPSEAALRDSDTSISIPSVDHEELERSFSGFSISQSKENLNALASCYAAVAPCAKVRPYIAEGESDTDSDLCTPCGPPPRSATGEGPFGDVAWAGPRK
KCNQ2 enhance = potentiators of rat KCNQ2 potassium channel; hit rate 0.54% among 310,000; CHO-K1 KCNQ2, FluxOR thallium flux fluorescence; hits give high values; O88943; B-score at 10 µM;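 active means fluorescence ratio B-score at least 3 SD of library B-scores, with initial fluorescence B-score within 3 of them, cut at about 5.3 in these data; same plate scores as AID 2156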;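 further: B-score of peak minus minimum over baseline fluorescence ratio after K+ and Tl+ stimulus; positive B-score means potentiation of KCNQ2 with more thallium influx and brighter signal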
Kir21 confirm = confirmation of mouse Kir2.1 potassium channel inhibitors | shares compounds with KCNQ2 enhance | Tl flux remaining, % of negative control (hits give low values), % at 10 µM | Kir2.1-expressing cells, FluxOR thallium flux fluorescence; hits give low values | AID 2032 | hit rate 41% among 2,300;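 active means Primary-screen hit whose thallium flux fell at least 3 control SD below untreated wells in both duplicates, with normal baseline fluorescence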
HEK293 ctr = alters thallium flux in parental HEK293 cells, Kir2.1 counter-screen. shares compounds with KCNQ2 enhance. hit rate 19% among 2,300. FluxOR signal as % of negative control (100 = no effect), % at 10 µM. FluxOR thallium flux fluorescence; 0% = unstimulated blank wells;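 active means dye signal at least 3 control SD above or below untreated wells in both duplicates, raw fluorescence within 3, either direction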;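 further: percent is based on the flux ratio of peak minus minimum fluorescence over baseline F0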
CHO-K1 Tl ctr = counter-screen for KCNQ2 potentiators: effect in parental CHO-K1 cells. hit rate 43% among 1,200. FluxOR thallium flux fluorescence; zero = vehicle mean+3SD, 100% = vehicle-minus-blank window. activity increase over 3SD of controls, % at 10 µM. shares compounds with KCNQ2 enhance;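 active means signal rise of at least 3 SD above the untreated control mean, in both duplicate wells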;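 further: counter screen of KCNQ2 potentiator hits so any rise reflects channel-independent effects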
KCNQ1 sel pot = tests whether KCNQ2 potentiators also act on human KCNQ1. shares compounds with KCNQ2 enhance. CHO KCNQ1 stable, FluxOR thallium flux fluorescence; beyond 3SD, as % of vehicle-control signal. activation over 3SD threshold, % at 10 µM. hit rate 28% among 1,200. AID 2283;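 active means fluorescence ratio rise of at least 3 SD of vehicle wells above their mean, in both replicate wells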
KCNQ2 pot confirm = confirmation of rat KCNQ2 potassium channel potentiators. shares compounds with KCNQ2 enhance. CHO-KCNQ2 cells, FluxOR thallium flux fluorescence. potentiation, less the hit threshold, % at 10 µM. hit rate 68% among 1,200. AID 2287;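 active means fluorescence ratio rising 3 SD or more over the vehicle control mean in both replicates, plus primary screen hit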;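 further: peak minus minimum thallium fluorescence divided by baseline after K/Tl stimulus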
Kir2-1 sel = tests whether KCNQ2 potentiators also affect mouse Kir2.1 | HEK293 Kir2.1, FluxOR thallium flux fluorescence | shares compounds with KCNQ2 enhance | hit rate 2% among 1,200 | activity over 3SD threshold, % at 10 µM;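 active means fluorescence ratio rise of at least 3 SD above the vehicle-control mean, seen in both replicates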
KCNQ2 W236L MoA = rat KCNQ2 W236L mutant potentiation by KCNQ2 potentiators. shares compounds with KCNQ2 enhance. CHO KCNQ2-W236L, automated patch clamp current. current increase over 3SD of negative controls (%), hits give high values, % at 25 µM. hit rate 10% among 940. AID 2558;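 active means current increase at least 3 SD of the untreated controls above them in both duplicate recordings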
Numbers stand for hits; n = inactive; x = not tested or not shown.

SMILES	KCNQ2 inh	KCNQ2 enhance	Kir21 confirm	HEK293 ctr	others
O=C(NCc1ccc(F)cc1)Nc1cccc(Cl)c1	n	5.84	n	n	CHO-K1 Tl ctr=87.3;KCNQ1 sel pot=54.3;KCNQ2 pot confirm=12.7;Kir2-1 sel=n;KCNQ2 W236L MoA=n
Cc1ccc(C)c(CN2CCC(CNC(=O)Nc3cccc(Cl)c3C)CC2)c1	n	5.3	n	n	CHO-K1 Tl ctr=n;KCNQ1 sel pot=n;KCNQ2 pot confirm=n;Kir2-1 sel=n;KCNQ2 W236L MoA=n
O=C(NCc1cccs1)C1CCN(S(=O)(=O)c2ccccc2F)CC1	n	x	x	x
OCCN1CCN(CCCN2c3ccccc3Sc3ccc(C(F)(F)F)cc32)CC1	n	x	30.5%	n
CCOC(=O)C1=C(O)C(=O)N(c2ccc(S(N)(=O)=O)cc2)C1c1ccc(Br)cc1 (centres undefined)	n	n	x	x
O=[N+]([O-])c1ccc(N2CCOCC2)cc1O	n	n	x	x
COc1ccc(S(=O)(=O)N(CC(=O)NCc2ccncc2)Cc2ccccc2)cc1	n	x	x	x
Nc1c(Cl)cc(-c2csc(N3CCCC3c3nc4cc(Cl)c(Cl)cc4n3CCCO)n2)cc1Cl (centres undefined)	n	x	x	x
COc1ccc(C(=O)NNC2=C(C(=O)C(F)(F)F)CCC2)cc1	n	5.5	n	n	CHO-K1 Tl ctr=14;KCNQ1 sel pot=32;KCNQ2 pot confirm=6.0;Kir2-1 sel=n;KCNQ2 W236L MoA=n
O=C(Cc1ccccc1)NNC(=O)Cc1ccccc1	n	x	x	x
COC(=O)c1cn(NC(=O)Cc2ccccc2Br)c(=O)c2ccccc12	n	x	x	x
Cc1[nH]n(-c2ccccc2)c(=O)c1N=Nc1nccs1	n	15	n	550%	CHO-K1 Tl ctr=n;KCNQ1 sel pot=16;KCNQ2 pot confirm=91;Kir2-1 sel=18;KCNQ2 W236L MoA=n
Cc1ccc2[nH]c(CN3CCC(CO)(CC4CCCCO4)CC3)c(C)c2c1 (centres undefined)	n	n	x	x
Cc1cccc2cc(CN(Cc3ccccc3)C(=O)c3cccc(F)c3)c(Cl)nc12	n	x	x	x
C(#CCN1CCCC1)CC(c1ccccc1)c1ccccc1	n	x	40%	n
CCOC(=O)N1CC=C2C(C#N)=C(N)C(C#N)(C#N)[C@H](c3cccs3)C2C1 (some centres undefined)	n	x	x	x
CCC(C)n1cnc2c(c1=O)c1nc3ccccc3nc1n2Cc1ccc2c(c1)OCO2 (centres undefined)	n	n	x	x
O=C(c1cc([N+](=O)[O-])ccc1Cl)N1CCN(c2ccc(F)cc2)CC1	n	n	x	x
O=C(/C=C/c1ccc(Cl)cc1)N1CCN(c2c(Cl)cccc2[N+](=O)[O-])CC1	n	x	x	x
COc1ccc(OC)c(S(=O)(=O)N2CCC(NC(=O)c3ccccc3)CC2)c1	n	n	x	x
CCCC/C=C/C(NC(=O)CCc1ccccc1)c1ccccc1 (centres undefined)	n	x	x	x
COc1ccc(Nc2nc(C(=O)NCc3ccco3)cs2)cc1	n	x	x	x
Fc1ccccc1CNCCC(Cc1ccccc1)c1ccc2c(c1)OCO2 (centres undefined)	n	x	40%	77%
Cc1ccc(NC(=O)c2nc(S(=O)(=O)Cc3ccccc3C)ncc2Cl)cc1C	n	n	x	x
COC(=O)C(NC(=O)c1ccccc1)=C1C=C(C)OC(C)=C1	n	n	x	x
SMILES	KCNQ2 inh	KCNQ2 enhance	Kir21 confirm	HEK293 ctr	others
COc1ccc(CCNC(=O)CC(C)(C)CC2=NS(=O)(=O)c3ccccc3N2)cc1OC	n	n	x	x
O=C(N/N=C/c1ccc(-c2ccc(S(=O)(=O)Nc3ncccn3)cc2)o1)c1cc2ccccc2cc1O	n	5.5	n	n	CHO-K1 Tl ctr=n;KCNQ1 sel pot=n;KCNQ2 pot confirm=n;Kir2-1 sel=n
CCc1nc(OCC(=O)c2ccccc2)c(C#N)c2c1COC(C)(C)C2	n	9.6	n	n	CHO-K1 Tl ctr=57;KCNQ1 sel pot=n;KCNQ2 pot confirm=20;Kir2-1 sel=n;KCNQ2 W236L MoA=n
Cc1ccc(C)c(N2CCN(C(=O)c3ccc(N4CCCC4=O)cc3)CC2)c1	n	n	x	x
Cc1cc(N2CCCC2)ccc1NC(=O)COc1cccc(C(F)(F)F)c1	n	6.4	n	n	CHO-K1 Tl ctr=n;KCNQ1 sel pot=n;KCNQ2 pot confirm=6.0;Kir2-1 sel=n;KCNQ2 W236L MoA=n
C=CCn1c(SCC(N)=O)nc2scc(-c3ccc(C)o3)c2c1=O	n	5.3	n	195%	CHO-K1 Tl ctr=22;KCNQ1 sel pot=n;KCNQ2 pot confirm=25;Kir2-1 sel=n;KCNQ2 W236L MoA=n
CC(NC(=O)NC12CC3CC(CC(C3)C1)C2)c1ccc2c(c1)OCO2 (centres undefined)	n	15	n	n	CHO-K1 Tl ctr=28;KCNQ1 sel pot=n;KCNQ2 pot confirm=56;Kir2-1 sel=n;KCNQ2 W236L MoA=n
C=CCn1c(SCc2ccc(C#N)cc2)nnc1-c1cccc(Cl)c1	n	x	52%	72%
COc1ccc(-c2cc(C(=O)N3CCCC3)c3ccccc3n2)cc1	n	x	x	x
COC(=O)c1cc(-c2ccc(C)o2)nc2ccccc12	n	x	x	x
CCN(CC)S(=O)(=O)c1cc(C(=O)Nc2cc(C)on2)c(Cl)cc1Cl	n	n	x	x
C(=N\n1cnnc1)/c1ccccn1	n	x	x	x
Cc1cccc(NC(=O)CCNS(=O)(=O)c2ccc3[nH]c(=O)oc3c2)c1	n	n	x	x
O=C(O)c1cc(-c2cccs2)nn1-c1cccc(Cl)c1	n	8.88	n	n	CHO-K1 Tl ctr=15.5;KCNQ1 sel pot=27.8;KCNQ2 pot confirm=n;Kir2-1 sel=n;KCNQ2 W236L MoA=n
Cc1ccc(S(=O)(=O)N(C)CC(O)Cn2c3ccccc3c3ccccc32)cc1 (centres undefined)	n	x	x	x
COc1ccc(Cl)cc1NC(=O)CN1CCc2ccccc2C1	n	x	x	x
Cc1oc2c(C)c3oc(=O)c(CCC(=O)NCCN4CCOCC4)c(C)c3cc2c1C	n	n	x	x
CC1CCCCC1NC(=O)c1nn(C)c2c1CS(=O)(=O)c1ccccc1-2 (centres undefined)	n	n	x	x
COc1ccc(C(C)NCCC(c2ccc(OC(C)C)cc2)c2ccccc2OC)cc1 (centres undefined)	-6.6	n	56.5%	n
CC1(C)CC(=O)N(c2cc(Cl)ccc2Cl)C(=O)C1	n	n	x	x
CCOC(=O)c1c(-c2ccccc2)oc2ccc(O)c(CN(C)C)c12	n	n	n	n
CCN(C(=O)COC(=O)c1ccc(Cl)c(N)c1)C1CCS(=O)(=O)C1 (centres undefined)	n	n	x	x
CC(C)=CCC/C(C)=C/CC(C)(C)CNCCN1CCNCC1	n	x	n	n
CC(=O)NNc1nc2ccccc2s1	n	n	x	x
CC1(c2ccccc2)CC(C)(C)N2C(=O)/C(=C3\SC(=S)NC3=O)c3cccc1c32 (centres undefined)	n	32	n	n	CHO-K1 Tl ctr=n;KCNQ1 sel pot=n;KCNQ2 pot confirm=4.3;Kir2-1 sel=n;KCNQ2 W236L MoA=n
SMILES	KCNQ2 inh	KCNQ2 enhance	Kir21 confirm	HEK293 ctr	others
CC1=NN(C(N)=S)C(=O)C1N=Nc1cccc2ccccc12 (centres undefined)	n	x	x	x
Nc1ccc(Sc2ccc([N+](=O)[O-])cc2)cc1	n	n	x	x
COc1ccc(OCCSc2ncc(CO)n2C)cc1	n	x	x	x
COc1cc(NC(=O)CSc2nc3c(C)ccc(C)c3cc2C)c(C(=O)O)cc1OC	n	x	x	x
CCC(C)NC(=O)CCNS(=O)(=O)c1ccc(Br)cc1 (centres undefined)	n	n	x	x
CC(C)(C)OC(=O)NCCc1nnc(SCc2ccccc2Cl)o1	n	x	x	x
COc1ccc(S(=O)(=O)Nc2cccc(-c3ccc4nncn4n3)c2)c(OC)c1	n	x	x	x

Screening data deposited in PubChem BioAssay by Johns Hopkins Ion Channel Center.
